Assay results published in PubChem BioAssay (NCATS).
Active and inactive are the calls of the source. Calls follow the shape of the dose curve; as a rule, active = well fitted activation curve with a large enough effect; inconclusive = small, poorly fitted or top-dose-only effect; inactive = flat fitted curve, though single readings scatter.

assay: Cellular Toxicity (caspase-3) N2a (AID 665); details: N2a cells, luminescence, normalized: DMSO 0%, 10 µM staurosporine 100%; series mostly up to 92.2 µM; caspase-3 activation: at the top concentration;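 also: compound exposure lasted 16 h at 37 °C before readout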
Source text: NIH Chemical Genomics Center [NCGC]
NIH Molecular Libraries Screening Centers Network [MLSCN]
National Institutes of Environmental Health Sciences [NIEHS]
National Toxicology Program [NTP]
We have developed a 1536-well cell-based assay for quantitative high throughput screening (qHTS) against a number of cell lines to determine in vitro caspase 3/7 activity of small molecules. This particular assay uses the N2a cell line which is derived from mouse neuroblastoma.
NCGC Assay Protocol Summary:
The Caspase-Glo 3/7 assay (Promega) is a homogeneous method to measure caspase-3 and caspase-7 activities in cultured cells. The quantitation of caspase 3/7 activity is based on the cleavage of a peptide-aminoluciferin substrate. After caspase cleaves the substrate the free aminoluciferin is liberated and serves as the substrate of luciferase, which generates the light. The luminescent signal is proportional to the amount of caspase 3/7 activity present.
Using the Caspase-Glo 3/7 assay, the amount of caspase 3/7 activity was measured in the N2a cells with complete culture medium following compound treatment for 16 hours. The assay was performed in opaque white 1536-well plates. In the screen, staurosporine and doxorubicin were used as positive controls. Library compounds were measured for their ability to cause the activation of caspase 3/7 in the cell line, as reflected by an increase in luminescence signal, in a concentration-dependent manner. Data were normalized to the controls for basal activity (DMSO only) and 100% stimulation (10 uM staurosporine). AC50 values were determined from concentration-response data modeled with the standard Hill equation.
qHTS protocol for caspase 3/7 assay in mouse N2a cell line
[Step] [Parameter] [Value] [Description]
1. Reagent; 5 uL; 1500 mouse N2a cells/well
2. Time; 5 hr; 37 °C incubation
4. Controls; 23 nL; doxorubicin 7 pM to 100 uM & staurosporine 1.4 pM to 20 uM
5. Time; 16 hr; 37 °C incubation
6. Reagent; 5 uL; Caspase-Glo 3/7 reagent
7. Time; 1 hr; Room Temperature
8. Detection; Luminescence; Viewlux plate reader
Keywords: caspase 3/7, apoptosis, mouse N2a cell line, luminescence, NTPHTS, NTPHTS_NCGC, NIEHS, EPA, DSSTox, MLSMR, MLSCN, NIH Roadmap, qHTS, NCGC

Compound | caspase-3 activation
Cc1cnc[nH]1 | -2.21% (inactive)
Clc1ccc(C(c2ccccc2Cl)C(Cl)(Cl)Cl)cc1 (stereo not given) | 9.61% (inactive)
C=CCCC#N | -3.64% (inactive)
[N-]=[N+]=[N-] | -3.73% (inactive)
CN(C)C(=O)Nc1cccc(C(F)(F)F)c1 | 0.45% (inactive)
C=CC(=O)OCC(C)C | -2.04% (inactive)
c1ccc(N=NNc2ccccc2)cc1 | -8.47% (inactive)
Cc1ccc([N+](=O)[O-])cc1 | -2.49% (inactive)
Nc1cccc2ccccc12 | -5.68% (inactive)
N#CCBr | -1.76% (inactive)
S=c1[nH]c2ccccc2[nH]1 | -4.04% (inactive)
c1ccc(C2CO2)cc1 (stereo not given) | -1.36% (inactive)
O=[N+]([O-])c1ccc(Cl)cc1 | 3.28% (inactive)
O=[N+]([O-])c1cccc(CCl)c1 | 2.63% (inactive)
O=C(Cc1ccccc1)OCc1ccccc1 | -2.6% (inactive)
Cc1cccc(C)c1N | 1.33% (inactive)
O=[N+]([O-])c1ccccc1CCl | -2.76% (inactive)
O=C(O)C(Cl)Br (stereo not given) | -4.39% (inactive)
BrCC(Br)C1CCC(Br)C(Br)C1 (stereo not given) | 1.12% (inactive)
Oc1cc(Cl)cc(Cl)c1 | -3.23% (inactive)

Compound | caspase-3 activation
CCN(N=O)C(N)=O | 1.55% (inactive)
C=CC=O | -3.83% (inactive)
CN(C)c1ccc(N)cc1 | -13.4% (inactive)
c1ccc(Nc2ccc(Nc3ccccc3)cc2)cc1 | -4.33% (inactive)
COc1ccccc1N | 1.38% (inactive)
OCCOCCO | -2.55% (inactive)
BrC(Br)Br | -3.64% (inactive)
NC1CCC(CC2CCC(N)CC2)CC1 (stereo not given) | -0.64% (inactive)
Oc1ccc(Cl)c(Cl)c1 | 1.52% (inactive)
CCBr | -1.05% (inactive)
Clc1cccc(Cl)c1Cl | 0.975% (inactive)
Nc1ncc([N+](=O)[O-])s1 | 1.02% (inactive)
Nc1ccc(Cc2ccc(N)cc2)cc1 | -0.912% (inactive)
O=[N+]([O-])c1c(Cl)c(Cl)c(Cl)c(Cl)c1Cl | 0.453% (inactive)
CCCCCc1cc(O)cc(O)c1 | -0.268% (inactive)
CCCCCCCCCCCOC(=O)c1ccccc1C(=O)OCCCCCCCCCCC | 2.97% (inactive)
Cc1ccc(N)c(N)c1 | -17.1% (inactive)
C=CCBr | 1.22% (inactive)
CC(C)OS(C)(=O)=O | -3.43% (inactive)
O=[N+]([O-])c1cccc(O)c1 | -4.24% (inactive)
